The source made the active and inactive calls. Calls follow the shape of the dose curve; as a rule, active = well fitted curve in the direction sought with a large enough effect; inconclusive = small, poorly fitted or top-dose-only effect, or another doubt; inactive = no such curve, though single readings can be large or run the other way. Square brackets hold non-standard residues; d marks the D form. Peptide text beside a SMILES is read from it. ξ: configuration not given here. ξL = CC(C)CC(N)C(=O)O
Test: Inflammasome Signaling qHTS Counterscreen: IL-1-beta AlphaLISA counterscreen against the NCATS CANVASS Library (AID 1347381);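 also: cell-free check with purified IL-1β in medium and no THP-1 cells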
Settings: Purified IL-1beta AlphaLISA signal interference counterscreen; series mostly up to 57.5 µM
Procedure, shortened: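 Here, no cellular stimulation occurs; compounds in an 11-point series meet 4 pg purified IL-1-beta directly. Bead-based AlphaLISA detection follows (1 h acceptor/antibody, then 30 min donor, dark, room temperature), with excitation at 680 nm.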

Structure (SMILES)	outcome
CC(=O)N[C@H](C)c1nc(/C=C/C=C/C(=O)CC2CC(=O)CC[C@]2(C)O)cs1 (stereo not given in full)	inactive
CN1C(=O)C(=O)N2C(=C[C@]3(c4c[nH]c5ccccc45)c4ccccc4N[C@H]23)C1=O	inactive
CN1CC[C@]23c4ccccc4N[C@H]1[C@]21CCN(C)[C@H]3Nc2ccccc21	inactive
C/C=C1/C2=CCCN3C(=O)O[C@H]([C@H]1O)[C@H]23	inactive
O=C1CC(c2ccc(O)cc2)Oc2ccccc21 (stereo not given)	inactive
COc1c(O)cc(O)c2c(=O)cc(-c3ccccc3)oc12	inactive
COC1C(C)OC(OCC23C[C@@H]4[C@H](C)CC[C@H]4C4(C=O)CC2C=C(C(C)C)C34C(=O)O)[C@@H](O)[C@H]1O (stereo not given in full)	inactive
CN1CC[C@@]2([C@@]34CCN(C)[C@@H]3Nc3ccccc34)c3ccccc3N[C@@H]12	inactive
COc1ccc(-c2oc3cc(OC)cc(OC)c3c(=O)c2O)cc1	inactive
CC[C@@H](C)[C@H]1NC(=O)C(CC(C)C)NC(=O)[C@@H](CC(C)C)NC(=O)[C@H](Cc2c[nH]c3ccccc23)NC(=O)CNC(=O)[C@@H](CC(N)=O)NC1=O (stereo partly drawn) (cyclo(GW[dL][ξL][dI][dN]))	inactive
Cc1cc(O)cc2c1C(=O)c1c(O)cc(O)cc1C2=O	inactive
C=C(Cl)[C@](Cl)(CBr)CC[C@@H](Br)C(C)(C)Cl	inactive
C=C(C)C(=O)O[C@H]1C[C@@]2(C)OC(=CC2=O)/C(C)=C\[C@H]2OC(=O)C(=C)[C@H]12	inactive
C=C[C@]1(C)CC[C@@H]([C@H](C)C(=O)CC=C(C)C)O1	inactive
CC[C@@H]1C[C@@]2(CC)OC(=O)[C@@]3(CC)[C@H](CC)[C@@H]1[C@@H]23	inactive
[C-]#[N+][C@@]12C(=O)[C@@H]3[C@@H](O[C@@]4(C(=O)N(C)c5cccc1c54)C3(C)C)C(=O)[C@@]2(C)C=C	inactive
COC(=O)c1cccc2oc(-c3cccc4oc(-c5c(C)cccc5O)nc34)nc12	inactive
C[C@@]12CCC[C@@](C)(C(=O)OP(=O)(O)OC[C@H]3O[C@@H](n4cnc5c(N)ncnc54)[C@H](O)[C@@H]3O)[C@H]1C[C@@H](O)[C@@]13C[C@@H](CC[C@@H]21)[C@](C)(O)C3	inactive

Structure (SMILES)	outcome
CCC(C)=C1OC(=O)[C@H](C)[C@H](O)[C@H](Cc2cccnc2)NC(=O)C(NC(=O)c2ncccc2O)C(C)OC1=O (stereo not given in full)	inactive
C[C@@]12CCC[C@@](C)(C(=O)O)[C@H]1CC[C@@]13C[C@@H](CC[C@H]12)[C@](C)(O)C3	inactive
O=C1OC(CCO)c2cccc(O)c21 (stereo not given)	inactive
C=C1C[C@]23C=CC(=O)[C@@](C)(CCCC(C)C(=O)N[C@@H](CO)C(=O)O)[C@@H]2C[C@@H]1CC3 (stereo not given in full)	inactive
COc1cc2ccc(=O)oc2c(O)c1O[C@@H]1O[C@H](CO)[C@@H](O)[C@H](O)[C@H]1O	inactive
C/C(=C\[C@@H](C)CC/C=C/CC/C=C/C(=O)O)[C@@H](O)[C@H](C)C(=O)CCCC1CC(=O)NC(=O)C1	inactive
CO[C@@H](C[C@@H](C)[C@@H](O)/C=C/C=C/CNC(=O)C(C)(C)[C@H](O)\C(C)=C/C=C\C=C\Cc1cnco1)[C@]1(O)[C@@H](C)C(=O)N(C)[C@@]12COC2=O	inactive
O=C1CC(c2ccc(O)cc2)Oc2cc(O)cc(O)c21 (stereo not given)	inactive
O=C1CC(c2ccc(O)cc2)Oc2cc(O)ccc21 (stereo not given)	inactive
CN1CC[C@@]23c4ccccc4N[C@@H]1[C@@]21CCN(C)[C@@H]3Nc2ccccc21	inactive
C[C@@]12CCC[C@@](C)(C(=O)O)[C@H]1C[C@@H](O)[C@@]13C[C@@H](CC[C@@H]21)[C@](C)(O)C3	inactive
O=Cc1ccc2n1C[C@]1(OC2)O[C@H](CO)[C@@H](O)[C@@H]1O	inactive
C=C[C@@]1(C)CC[C@@H]([C@H](C)C(C)=O)O1	inactive
C/C=C(/CO)C(=O)O[C@@H]1[C@H](O)[C@@H](C(=O)OC)O[C@@H]2C[C@H]3OC(n4cnc5c(N)ncnc54)[C@H](OC)[C@H]3O[C@@]12O (stereo not given in full)	inactive
C/C=C/[C@H]1[C@H]2C(=O)c3c(O)c(C)c(O)c(C)c3[C@]1(C(=O)O)C(=O)C=C2C	inactive
C[C@@]12C[C@@H](C[C@@H]3C(=O)O[C@@H](c4ccoc4)[C@H](OC(=O)c4ccccc4)[C@@H]31)OC2=O	inactive
C=C1CCC2C(C)(C(=O)O)CCC(CC/C(C)=C/C(=O)NC(CCC(N)=O)C(=O)O)[C@@]2(C)C1 (stereo not given in full)	inactive

Reference: PubChem BioAssay (NCATS)
